The other results are listed elsewhere or left out. Results filed as inconclusive are left out. A number with no mark means an inactive call. Active and inactive are the calls of the source. Calls follow the shape of the dose curve; as a rule, active = well fitted inhibition curve with a large enough effect; inconclusive = small, poorly fitted or top-dose-only effect; inactive = no such curve, though single readings can be large or run the other way.
These compounds were tested against ATPase family AAA domain-containing protein 5 (Homo sapiens) (UniProt Q96QE3) (assay: HTS assay for small molecules that inhibit ELG1-dependent DNA repair in human embryonic kidney (HEK293T) cells expressing luciferase-tagged ELG1: Hit Confirmation (AID 624248; also: nearly all actives have a fitted effect of over 55% in size)). Conditions: HEK293T ELG1-luciferase levels, luminescence, cells co-treated with 5-fluorouridine; series mostly up to 46.1 µM; activity change, negative = inhibition: at the top concentration.
ATPase family AAA domain-containing protein 5 (Homo sapiens), sequence (Q96QE3 whole entry, looked up, the tested form may be a part): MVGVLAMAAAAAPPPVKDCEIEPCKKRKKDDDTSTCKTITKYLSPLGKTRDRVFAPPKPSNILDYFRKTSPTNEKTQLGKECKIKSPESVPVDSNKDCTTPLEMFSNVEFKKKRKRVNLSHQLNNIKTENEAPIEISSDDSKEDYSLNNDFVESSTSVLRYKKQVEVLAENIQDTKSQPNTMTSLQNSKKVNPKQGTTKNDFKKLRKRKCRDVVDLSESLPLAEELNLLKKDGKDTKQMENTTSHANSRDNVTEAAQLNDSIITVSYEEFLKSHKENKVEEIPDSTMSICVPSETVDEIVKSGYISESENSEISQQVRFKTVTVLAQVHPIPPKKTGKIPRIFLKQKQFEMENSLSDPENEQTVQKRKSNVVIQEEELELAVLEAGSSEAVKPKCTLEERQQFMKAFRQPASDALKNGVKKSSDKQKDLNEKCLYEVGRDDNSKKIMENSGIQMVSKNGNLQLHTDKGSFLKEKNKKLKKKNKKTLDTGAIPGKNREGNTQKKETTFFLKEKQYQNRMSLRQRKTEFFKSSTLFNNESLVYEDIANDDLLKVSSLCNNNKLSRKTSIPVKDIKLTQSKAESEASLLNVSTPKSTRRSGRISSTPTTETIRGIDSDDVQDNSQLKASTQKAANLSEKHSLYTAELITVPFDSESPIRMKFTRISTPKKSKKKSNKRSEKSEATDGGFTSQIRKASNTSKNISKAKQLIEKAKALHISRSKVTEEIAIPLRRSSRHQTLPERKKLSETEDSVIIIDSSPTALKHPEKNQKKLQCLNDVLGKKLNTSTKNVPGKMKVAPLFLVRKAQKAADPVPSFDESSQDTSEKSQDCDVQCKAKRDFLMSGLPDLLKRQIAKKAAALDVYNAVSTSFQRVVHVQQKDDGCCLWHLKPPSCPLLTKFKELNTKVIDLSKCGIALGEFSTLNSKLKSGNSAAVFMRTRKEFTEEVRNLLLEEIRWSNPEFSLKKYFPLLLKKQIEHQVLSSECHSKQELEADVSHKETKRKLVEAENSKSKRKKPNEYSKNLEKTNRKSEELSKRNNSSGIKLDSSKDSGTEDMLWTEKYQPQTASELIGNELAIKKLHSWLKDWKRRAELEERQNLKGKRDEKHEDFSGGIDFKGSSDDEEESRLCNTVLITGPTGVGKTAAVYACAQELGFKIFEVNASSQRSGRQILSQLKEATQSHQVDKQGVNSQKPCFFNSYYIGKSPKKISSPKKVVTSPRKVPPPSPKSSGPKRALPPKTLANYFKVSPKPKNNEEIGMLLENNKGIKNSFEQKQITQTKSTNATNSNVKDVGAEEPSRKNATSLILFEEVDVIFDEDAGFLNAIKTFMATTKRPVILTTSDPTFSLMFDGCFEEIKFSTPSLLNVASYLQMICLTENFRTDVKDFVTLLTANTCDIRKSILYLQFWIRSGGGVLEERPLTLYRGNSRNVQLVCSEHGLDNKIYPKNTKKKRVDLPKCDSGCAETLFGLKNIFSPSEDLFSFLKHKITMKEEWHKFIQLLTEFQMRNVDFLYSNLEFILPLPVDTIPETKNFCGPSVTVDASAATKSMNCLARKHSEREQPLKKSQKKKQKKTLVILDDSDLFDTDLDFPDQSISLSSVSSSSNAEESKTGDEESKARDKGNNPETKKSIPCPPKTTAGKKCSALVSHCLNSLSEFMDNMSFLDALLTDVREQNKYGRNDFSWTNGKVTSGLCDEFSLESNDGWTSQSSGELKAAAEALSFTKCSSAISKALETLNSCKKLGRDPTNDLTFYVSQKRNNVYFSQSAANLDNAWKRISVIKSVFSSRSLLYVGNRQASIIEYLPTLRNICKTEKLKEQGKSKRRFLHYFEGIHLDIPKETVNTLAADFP
Text: Cancer cells divide rapidly compared to normal cells in the body. During cell division, cancer cells need to duplicate their genome by DNA replication. The failure of genome duplication leads to cancer cells' death. Therefore, inhibitors of DNA replication could specifically kill cancer cells. Based on this concept, many chemotherapeutic agents were developed and have been used to treat cancer patients. However, there are a limited number of agents available in the clinical setting, and some of those that do exist have low efficacy and severe side effects. Therefore, if we can find the compounds that effectively block DNA replication either by directly damaging DNA or by inhibiting other cellular mechanisms, the options for cancer treatment will be broadened. With this in mind, we developed a quantitative high-throughput ELG1-luciferase reporter gene assay. Small molecules that specifically block ELG1 function in response to DNA damage can be identified by monitoring the suppression of luciferase activity. Since ELG1 defines a pathway for repairing DNA damage, agents blocking ELG1 function can be used to sensitize cancer cells to chemotherapeutic agents whose mechanism of action involves the induction of DNA damage.
NIH Molecular Libraries Probe Production Network [MLPCN]
NIH Chemical Genomics Center [NCGC]
Assay Provider: Kyungjae Myung, NHGRI, NIH
For genotoxicity screening, 2,000 cells in 4 uL/well were dispensed into white, solid-bottom 1536-well plates using a solenoid-based dispenser. Following transfer of 1 uL 5-Fluorouridine and 23 nL compound or DMSO vehicle by a pin tool, the plates were incubated 16 hr at 37 °C and 5% CO2. 5 ul ONE-Glo (Promega) was then added to each plate and following a 30 min incubation at room temperature, luciferase activity was quantified on a ViewLux CCD-based plate reader.
With `Nc1nnc(SCC(=O)Nc2ccc3nc(SCC(=O)Nc4ccccc4)sc3c2)s1` the Potency was 0.888 µM (active). `Cc1cc2oc(=O)cc(CN3CCN(S(=O)(=O)c4cccs4)CC3)c2cc1C(C)C` was tested, and the Potency was 3.53 µM (active). In the case of `CCc1ccc(N(CC)c2ncnc3nc[nH]c23)cc1`, the Potency is reported as 4.99 µM (active). With `CN(CC1CCCO1)S(=O)(=O)c1ccc(C(=O)Nc2ccc(F)cc2)cc1` (stereo unspecified) the Potency was 9.96 µM (active). With `Cc1ccc(N(Cc2ccc(C(=O)Nc3ccccc3C(=O)NCc3ccco3)cc2)S(C)(=O)=O)cc1C` the Potency was 6.28 µM (active). For `NC(=O)c1sc2nc3c(c(-c4ccccc4)c2c1N)CCC3`, the Potency was 1.77 µM (active). With `Clc1ccc2nc(-c3ccccc3)nc(C(Cl)Cl)c2c1` the Potency was 3.53 µM (active). For `CCOC(=O)c1cccc(NC(=O)C2CCN(c3ncnc4c3nc3n4CCCCC3)CC2)c1`, the Potency was 3.97 µM (active). In the case of `OCCCNc1nccc(-c2cc(Nc3cccc(Cl)c3)ncn2)n1`, the Potency is reported as 0.792 µM (active). In the case of `CS(=O)(=O)c1ccc2nc(NC(=O)C3CCCCC3)sc2c1`, the Potency is reported as 6.28 µM (active). In the case of `COc1ccccc1C(=O)Nc1ccc(C)c(S(=O)(=O)N2CCCCC2)c1`, the Potency is reported as 14.1 µM (active). In the case of `COc1ccc(CSc2nc(N3CCOCC3)c3c(c2C#N)CC(C)(C)OC3)cc1`, the Potency is reported as 0.889 µM (active). With `CC12CCC(C(=O)N3CCN(c4ncccn4)CC3)(c3nc4ccccc4nc31)C2(C)C` (stereo unspecified) the Potency was 7.91 µM (active). With `CC(=O)c1c(C)n(-c2ccc(C)cc2)c2ccc(O)cc12` the “activity change, negative = inhibition” value was -2.68%. With `COc1ccc(NC(=O)c2sc3nc(C)nc(N4CCN(c5ccccn5)CC4)c3c2C)c(OC)c1` the Potency was 3.97 µM (active). In the case of `Cc1ccc(Nc2nc(N3CCOCC3)nc(N3CCOCC3)n2)cc1Cl`, the Potency is reported as 1.99 µM (active). For `CN(C)c1ccnc2sc3c(=O)n(Cc4ccccc4)cnc3c12`, the Potency was 4.45 µM (active). For `COc1ccc(-c2nn(-c3ccccc3)cc2/C=C\C(=O)N2CCOCC2)cc1[N+](=O)[O-]`, the Potency was 1.41 µM (active). For `Cc1ccc(C)c(S(=O)(=O)N2CCN(c3ncnc4sccc34)CC2)c1`, the Potency was 4.99 µM (active). For `Cc1ccccc1NC(=O)CSc1nc2ccc(Nc3nc(N4CCOCC4)nc(N4CCOCC4)n3)cc2s1`, the Potency was 3.15 µM (active). For `COc1ccc(NC(C)=O)cc1NC(=O)CN1CCN(C2c3ccccc3-c3ccccc32)CC1`, the Potency was 2.81 µM (active).
% is scaled to controls: 0 for no effect and ±100 for the full control effect; potency is read from the fitted curve at half-maximal effect.
